ALOX12 inh – inhibitors of human 12S-lipoxygenase ALOX12; purified 12hLO, xylenol orange hydroperoxide absorbance; Potency, µM (highest dose often 108 µM), without a hit: top-dose activity change, negative = inhibition, hits mostly inhibitors; P18054; actives 1.1% (n = 580,000); also: % is scaled to controls: 0 for no effect and ±100 for the full control effect
Target sequence (P18054 whole entry, looked up): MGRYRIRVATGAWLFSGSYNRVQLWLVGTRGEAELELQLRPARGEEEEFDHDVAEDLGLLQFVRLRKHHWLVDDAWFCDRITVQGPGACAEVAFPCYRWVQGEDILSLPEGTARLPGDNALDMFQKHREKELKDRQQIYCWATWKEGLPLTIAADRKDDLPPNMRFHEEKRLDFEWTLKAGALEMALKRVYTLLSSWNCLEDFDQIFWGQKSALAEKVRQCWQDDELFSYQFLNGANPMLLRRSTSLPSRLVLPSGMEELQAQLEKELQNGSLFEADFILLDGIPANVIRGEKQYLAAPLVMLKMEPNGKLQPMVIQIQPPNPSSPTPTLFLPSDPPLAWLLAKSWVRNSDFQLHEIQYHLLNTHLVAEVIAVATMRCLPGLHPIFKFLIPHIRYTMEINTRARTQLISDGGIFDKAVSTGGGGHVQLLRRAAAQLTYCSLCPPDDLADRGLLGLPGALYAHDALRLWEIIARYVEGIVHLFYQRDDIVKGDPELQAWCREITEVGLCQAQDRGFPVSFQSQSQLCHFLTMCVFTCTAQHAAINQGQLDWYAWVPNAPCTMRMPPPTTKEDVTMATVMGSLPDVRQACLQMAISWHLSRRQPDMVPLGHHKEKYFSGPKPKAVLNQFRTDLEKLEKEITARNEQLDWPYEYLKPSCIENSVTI
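Purified human 12hLO at 150 nM in 25 mM Hepes, 0.01% Triton X-100, pH 7.0, preincubated 15 min at room temperature with compound. Reaction started with 40 uM arachidonic acid, 30 min at room temperature. Hydroperoxide measured by Fe-xylenol orange, 573/405 nm absorbance ratio.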
GRP78 ERSR act – induces the endoplasmic reticulum stress response in human glioma cells; actives 0.02% (n = 420,000); U87-MG GRP78 promoter luciferase reporter, 16 h; Potency, µM, for inactives: at the top dose activation, hits mostly activators; AID 602332; also: series mostly up to about 76 µM; % of control where 0% means no effect; nearly all actives have a fitted effect of over 35% in size
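Stably transfected U87-MG human glioma cells carrying a GRP78-based luminescent sensor were seeded at 1000 cells/well, pin-dosed with compounds and incubated 16 h. Luciferase reagent was then added, and end-point luminescence was read after 10 min at room temperature.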
VDR inh – vitamin D3 receptor (human) inhibition. AID 504847. P11473. Potency, µM, for the others: max response, negative = inhibition, hits mostly inhibitors. VDR-SRC2-3 peptide fluorescence polarization, 2 h. actives 0.93% (n = 400,000); also: % is scaled to controls: 0 for no effect and ±100 for the full control effect
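Two reagent solutions held at 4 deg C in the dark were dispensed, compounds pinned at 23 nl, and the mixture incubated 2 h at room temperature. Read-out: fluorescence polarization of VDR–SRC2-3 peptide binding.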
Sfp inh – Sfp phosphopantetheinyl transferase inhibition; Q9F4F7; Biochemical Sfp PPTase activity, qHTS; Potency, µM, without a hit: largest response in the series, negative = inhibition, usual class: inhibitors; actives 3.5% (n = 310,000); AID 1490;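 also: the enzyme is Sfp with the accession as filed and its product quenches rhodamine fluorescence; 0% = enzyme reaction without inhibitor and -100% = no enzyme wells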
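Reaction rates are the 30-min fluorescence difference (ex 525, em 598 nm) in wells containing 15 nM Sfp, 5 uM rhodamine-CoA and 12.5 uM BHQ-2-YbbR at pH 7.6 with 10 mM MgCl2.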
G9a inh – G9a (human) methyltransferase inhibition. Q96KQ7. G9a H3K9 monomethylation, AlphaScreen, 2 h. Potency, µM (highest dose often 102 µM), inactives show at the top dose activity, negative = inhibition, usual class: inhibitors. actives 8.8% (n = 350,000); also: % is scaled to controls: 0 for no effect and ±100 for the full control effect; nearly all actives have a fitted effect of over 75% in size
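Readings reflect AlphaScreen signal from monomethyl-H3K9 antibody detection. HMT at 20 nM; substrate b-H3K9 500 nM; cofactor SAM 20 uM; 2 h RT reaction; compounds tested as titrations in qHTS with 15 min preincubation.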
The depositor's hits bear a star; ? = inconclusive; / = no result shown; [ ] = dose if it differs, or a comment. The entries come from a sample that favours hits as a whole. Calls follow the shape of the dose curve; as a rule, active = well fitted curve in the direction sought with a large enough effect; inconclusive = small, poorly fitted or top-dose-only effect, or another doubt; inactive = no such curve, though single readings can be large; an effect the other way counts as inactive or inconclusive. Potency is read from the fitted curve at half-maximal effect.

SMILES	ALOX12 inh	GRP78 ERSR act	VDR inh	Sfp inh	G9a inh
Cc1ccc(CN2CCC(CNC(=O)c3cnn(-c4ccccc4)c3C3CCN(C(=O)OC(C)(C)C)CC3)CC2)cc1	-4.9%	-3.4%	11.6%	/	-13.6%[59 µM]
O=c1c2c3c(sc2nc2n1CCCS2)CCCC3	-1.3%	-0.9%	3.7%	-12.0%	-6.5%[12.7 µM]
CCC(CNC(=O)c1cc2ccccc2oc1=O)c1ccccc1 (configuration not stated)	14.3%	/	/	/	/
CCOCC(=O)N1c2ccccc2CC1c1noc(C(C)C)n1 (configuration not stated)	17.6%	/	/	/	/
Cc1cccc(CN2C(=O)CN(S(C)(=O)=O)CC2(C)C(=O)NCc2ccc(F)cc2)c1 (configuration not stated)	7.2%	/	/	/	/
Cc1ccc2oc(C(=O)Nc3ncc(Cc4ccccc4)s3)cc(=O)c2c1	22.6%	/	/	/	/
C=C1c2cc(OC)ccc2NC(=O)N1CC	-6.5%	-0.7%	-8.4%	19.0%	31.6µM*
CC(C)Nc1oc(-c2cccc3ccccc23)nc1C#N	?	6.4%	-0.3%	-7.5%	44.7µM*
COc1ccc(Cl)c(N2CC(c3nc4ccccc4n3C(C)C)CC2=O)c1 (configuration not stated)	6.7%	/	/	/	/
Cc1ccc(CNc2nc(NCC3CC3)nc3ccsc23)c(C)c1	?	-6.9%	/	/	/
CCN(CC)c1ccc(NC(=O)/C=C\c2ccccc2Cl)cc1	?	4.7%	4.2%	-4.3%	3.55µM*
COc1ccc(-c2ccc(-c3nc4c(c(=O)[nH]c(=O)n4Cc4ccccc4)n3C)o2)c([N+](=O)[O-])c1	-15.4%	-1.6%	6.3%	10µM*	?
O=C(NCc1cccs1)Nc1cccs1	-51.5%	2.2%	12.5%	17.8µM*	-11.3%[2.33 µM]
COc1cccc2sc(N(CCCN(C)C)C(=O)COc3ccc(Cl)cc3)nc12	?	-5.0%	-18.7%	-25.6%	79.4µM*
Cc1cc(NC(=O)CSc2ccccn2)no1	-6.0%	-2.0%	5.9%	8.0%	44.7µM*
CCOc1ccccc1NC(=O)C(NCCN(C)C)c1ccccc1 (configuration not stated)	4.2%	-9.7%	11.0%	79.4µM*	10µM*
COc1ccc2[nH]c(C(=O)NCCCn3ccnc3)cc2c1	/	-3.3%	-15.7%	2.7%	50.1µM*
Cc1ccc(S(=O)(=O)n2nc(-c3ccco3)nc2SCc2ccccc2)cc1	?	4.1%	-5.3%	-5.3%	?
CC(=O)C1=C(O)C(=O)N(c2nccs2)C1c1ccc(F)cc1 (configuration not stated)	?	-0.3%	?	-1.6%	-9.3%
CSc1cccc(N2CC(C(=O)N(CC(C)C)c3c(N)n(Cc4ccccc4)c(=O)[nH]c3=O)CC2=O)c1 (configuration not stated)	?	-4.7%	-9.8%	/	39.8µM*
O=c1c(Cl)c(O)c2cccc3c4ccccc4n1c23	-31.5%	4.1%	?	14.1µM*	44.7µM*
CS(=O)(=O)Nc1ccccc1Oc1ccccc1	46.3%	-2.8%	-6.0%	8.9%	16.0%[59 µM]
CC(C)(C)N1C(=O)c2ccc(C(=O)O)cc2C1=O	0.0%	2.0%	-8.5%	16.8%	55.5%[59 µM]
CSc1ccc(/C=C(/C#N)C(=O)Nc2c(C)cc(C)cc2C)cc1	8.1%	/	/	/	/
COc1cc(/C=C2/C(=N)N3C(=NC2=O)SN=C3S(C)(=O)=O)ccc1OC(=O)c1ccco1	?	-0.5%	?	-15.0%	?
SMILES	ALOX12 inh	GRP78 ERSR act	VDR inh	Sfp inh	G9a inh
COc1cc(/C=N/n2c(-c3cc(C)[nH]n3)n[nH]c2=S)cc(OC)c1O	?	-2.2%	7.3%	28.2µM*	5.01µM*
Cc1ccsc1/C=N/N1CCN(c2ccccc2)CC1	-8.7%	8.9%	8.9%	13.5%	18.3%[2.33 µM]
COc1ccc(-n2nnnc2SCC(=O)NCCc2ccccc2)cc1OC	?	-4.6%	-4.2%	8.3%	22.4µM*
CC1CC1C(=O)NCCSCc1cccs1 (configuration not stated)	37.8%	/	/	/	/
CN(C)CCCN(C(=O)COc1ccccc1)c1nc2c(F)cccc2s1	-23.5%	-3.7%	-13.0%	-6.6%	-46.2%
O=C(COc1ccccc1)N1CCC2(CC1)NC(=O)N(c1ccccc1Cl)N2	-93.6%	/	/	/	/
COC(=O)c1c(NC(=O)CCCOc2ccc(C(C)(C)C)cc2)sc2c1C(C(=O)OC)CC2 (configuration not stated)	?	-1.2%	?	/	1.41µM*
COc1cccc(CN2CC(Oc3ccccc3C(=O)NCc3ccccc3)C2)c1	-0.9%	/	/	/	/
O=C(/C=C/c1cccc(O)c1)c1ccc(F)cc1	44.7µM*	/	/	/	/
COc1ccccc1CC(=O)NC1CCN(c2cc(-c3ccccc3)[nH]n2)C1 (configuration not stated)	10.0%	/	/	/	/
Cc1ccc(NNC(=O)c2ccno2)c(C)c1	-29.8%	-0.7%	-2.4%	-9.1%	0.794µM*
CCCCc1ccc(-c2ccc(C3CCC(CC)CC3)cc2)nc1 (configuration not stated)	-5.1%	/	/	/	/
CCCNC(=O)Cn1cccc1-c1nc(-c2ccc(F)c(Br)c2)no1	-7.3%	/	/	/	/
Cc1ccc2cc(CN(Cc3ccc4c(c3)OCO4)Cc3nnnn3Cc3ccco3)c(=O)[nH]c2c1	-52.8%	-4.5%	-21.2%	25.1µM*	?
Cc1cn2c3c(=O)[nH]c(=O)n(C)c3nc2n1CCN1CCN(Cc2ccc(F)cc2)CC1	5.7%	/	/	/	/
NC(=S)n1[nH]c(-c2ccc([N+](=O)[O-])cc2)c(N=Nc2cccc(Cl)c2)c1=O	?	-5.9%	8.4%	-13.2%	35.5µM*
Cc1cc(O)c(Oc2cc(C)cc(O)c2O)c(O)c1	?	4.3%	-20.9%	5.01µM*	0.891µM*
CCc1ccccc1NC(=O)C1C2C=CC(O2)C1C(=O)O (configuration not stated)	?	-1.7%	-18.6%	-26.7%	35.5µM*
CC(C)(C)C1CC=C2C(C#N)=C(N)C(C#N)(C#N)C(c3cccs3)C2C1 (configuration not stated)	/	/	/	-12.5%	50.1µM*
O=c1cc(CNCc2ccccc2)c2ccccc2[nH]1	-1.3%	/	/	/	/
Cc1nc(SCC(=O)c2ccccc2)c(C#N)c(-c2ccco2)c1C(=O)NCc1ccco1	323.5%	?	?	22.4µM*	?
CCOC(=O)c1c(NC(=O)c2ccccc2C)sc2c1CC(C)(C)OC2	?	-4.6%	-21.8%	31.6µM*	?
Nc1ccc(C(=O)Nc2ccc3cc(S(=O)(=O)O)ccc3c2)cc1	-0.2%	6.2%	-11.2%	/	/
CCN(CC)CCn1c(O)c(N=O)c2ccccc21	-29.5%	7.5%	-3.7%	8.4%	-43.0%
CCN(CC)CC1CCN(C(=O)c2cccc(C#N)c2)CC1	-33.1%	/	/	/	/
COCCn1c(=O)[nH]c(=O)c2c1nc(-c1ccc(-c3ccc(Cl)cc3[N+](=O)[O-])o1)n2Cc1ccccc1	-21.3%	-4.6%	-17.3%	?	8.91µM*
Cc1cccc(-c2n[nH]c(=S)n2Cc2ccccc2)c1	?	-1.2%	0.2%	79.4µM*	0.708µM*
CCOc1ccc(-n2c(N)c(C(=O)NCc3cccnc3)sc2=S)cc1	?	-4.1%	-24.6%	?	?
